# ATXN viability: Viability Counterscreen for Primary qHTS for Inhibitors of ATXN expression. S2 cells (HEK-293 line with an ATXN2-luciferase reporter) viability, CellTiter-Fluor protease fluorescence, 24 h. Potency, µM (top dose mostly 56.7 µM), usual class: cytotoxic. hit rate 0.49% among 400,000. AID 651635, 2014; further: nearly all actives have a fitted effect of over 40% in size
# Nrf2 block: Nrf2 qHTS screen for inhibitors; A549 ARE-Fluc reporter, luciferase luminescence, 18-24 h; Potency, µM (highest dose often 46 µM), usual class: inhibitors; hit rate 2.1% among 360,000; AID 504444, 2011; further: nearly all actives have a fitted effect of over 60% in size
#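 A549 ARE_Fluc cells, 5000/well, 5% FBS OPTI-MEM; compounds in dose-response, 18-24 h at 37 °C/5% CO2; CellTiter-Fluor viability read (Ex 405/Em 525), then BugLite luciferase luminescence = Nrf2 activity.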
# Nrf2 activator: qHTS of Nrf2 Activators; hit rate 0.31% among 410,000; AREc32 ARE-luciferase reporter (MCF7-derived line), luminescence, 24 h; Potency, µM (highest dose often 46.1 µM), hits mostly activators; further: nearly all actives have a fitted effect of over 65% in size
#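 ARE activation measured as luciferase luminescence (Steady-Glo, 30 min RT) in AREc32_Fluc cells after 24 hr compound exposure at 37 deg C, 5% CO2; cells seeded overnight at 1000/well in OPTI-MEM, 5% FBS.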
# ATXN2 expr inh: Primary qHTS for Inhibitors of ATXN expression; HEK-293 ATXN2-luciferase reporter, luminescence, 24 h; Potency, µM (titrated, usually from 57 µM), most hits filed as inhibitors; hit rate 0.72% among 360,000; AID 1745845, 2022; further: nearly all actives have a fitted effect of over 55% in size
#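 qHTS (up to 57 uM final) was run with 24 h compound exposure of reporter cells at 37 °C. Each well was multiplexed: SteadyGlo luminescence measured ATXN2-luciferase expression after a fluorogenic Gly-Phe-AFC viability readout (25 uM final).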
# A549 viability: Nrf2 qHTS screen for inhibitors: counterscreen for cytotoxicity | hit rate 0.16% among 390,000 | A549 ARE-Fluc cells, CellTiter-Fluor viability, 18-24 h | Potency, µM (titrated, usually from 46 µM), most hits filed as inhibitors | AID 504648, 2011
#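 Cytotoxicity counterscreen: CellTiter-Fluor fluorescence was measured in A549 ARE_Fluc cells after 18-24 h of compound exposure in a concentration series. The subsequent BugLite luminescent read reports ARE-luciferase activity.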
# Numbers stand for hits; – = inactive; ? = inconclusive; · = not tested or not shown; [ ] = remark or other dose. Rows were chosen to be rich in hits. Some 2.9% of all compounds tested hit in one or more screens of this group. The call rests on the fitted dose curve; in most records, active means well fitted curve in the direction sought with a large enough effect; inconclusive means small, poorly fitted or top-dose-only effect, or another doubt; inactive means no such curve, though single readings can be large; an effect the other way counts as inactive or inconclusive.
SMILES,ATXN viability,Nrf2 block,Nrf2 activator,ATXN2 expr inh,A549 viability
CNC[C@H](CC1CCCCC1)NC[C@H](CO)NCCc1cccc(C(F)(F)F)c1,22µM,–,–,28µM,–
O=C(Nc1nnc(C2CC2)o1)c1ccc(S(=O)(=O)N2CCCCC2)cc1,–,?,–,–,–
COc1ccc(-c2nnc(SC)o2)c(OC)c1,–,?,–,–,–
CC(=O)Nc1ccc(S(=O)(=O)NC2(C(F)(F)F)NC(=O)N(CCc3ccc(F)cc3)C2=O)cc1 (stereo unspecified),–,?,–,–,–
CN(C1CCCCC1)S(=O)(=O)c1ccc(NC(=O)C2CCCCC2)cc1,–,23µM,–,–,–
Cn1nc(CC(=O)NC2CCCCCC2)c2ccccc2c1=O,–,18.4µM,–,–,–
COc1ccccc1NC(=O)C(C)OC(=O)c1cc2ccccc2[nH]1 (stereo unspecified),–,21µM,–,·,–
COc1ccc(C(=O)c2sc3nc(C)cc(-c4cccs4)c3c2N)cc1OC,·,10.3µM,–,–,–
O=C(NCC1CCOCC1)c1cc(COc2cccc(C(F)(F)F)c2)on1,–,23.1µM,–,?,–
Clc1cc(Cl)cc(Nc2ncnc(-n3cccc3)n2)c1,–,–,2µM,–,–
CC(C)(C)OC(=O)N1CCN(c2ccc(CNC(=O)c3ccc(Cl)cc3)cc2)CC1,·,10µM,–,·,–
O=C(Nc1ccc(F)cc1)N1CCN(c2nc3ccccc3s2)CC1,–,21µM,–,–,–
Cc1cc(S(=O)(=O)c2ccc([N+](=O)[O-])cn2)ccc1Br,·,?,12.6µM,?,–
COc1cccc(/C=N/n2cnc3c(cnn3-c3ccccc3)c2=O)c1,–,?,–,–,–
S=c1[nH]nc(-c2ccncc2)n1/N=C/C=C/c1ccco1,–,–,?,–,–
COc1ccc(C2C(C(=O)C(C)(C)C)=C(O)C(=O)N2Cc2ccccc2)cc1 (stereo unspecified),–,–,–,–,–
COc1cc(NC(=O)c2ccc(Cl)cc2Cl)ccc1-c1cc2ccccc2oc1=O,–,–,–,–,?
O=C(CN1CCN(Cc2ccc(Cl)cc2)C1=O)NCc1cccs1,–,–,–,·,–
COc1ccc(S(=O)(=O)N2CCCCC2)cc1NC(=O)c1ccc(N2CCCC2=O)cc1,–,–,–,–,–
CC1(C)Cc2c(sc3[nH]c(=S)n(Cc4ccccc4)c(=O)c23)CO1,–,16.4µM,–,?,?
COC(=O)c1cc(NC(=O)c2cc(C(C)(C)C)nn2Cc2ccc(F)cc2)ccc1N1CCOCC1,?,13µM,–,·,–
O=c1[nH]c(O)c(/C=C2\C=Nc3ccccc32)[nH]1,?,?,4µM,–,?
O=S(=O)(c1c(Cl)cc(Br)cc1Cl)N1CCN(C(=S)NC2CC2)CC1,–,11.6µM,–,?,–
Cc1ccsc1C1C=C(c2cccc(Br)c2)Nc2ncnn21 (stereo unspecified),–,–,7.9µM,–,–
O=C(Nc1ccc(S(=O)(=O)N2CCCCC2)cc1)c1ccc(F)cc1,–,29µM,–,–,–
SMILES,ATXN viability,Nrf2 block,Nrf2 activator,ATXN2 expr inh,A549 viability
S=C1NNC2(CC3CC2C2CCCC32)NN1 (stereo unspecified),?,–,–,·,–
CC(=O)Nc1ccc(S(=O)(=O)N2CCN(C(=O)c3cccnc3)CC2)cc1,–,–,–,–,–
CC(=O)Nc1ccc(N/C=C/C(=O)c2ccccc2)cc1,–,?,–,–,–
CCOc1ccc(C(=O)Nc2ccc(NC(=O)c3ccccc3)cc2)cc1Br,?,–,–,–,–
C[C@@H]1CCCCO[C@H](CN(C)Cc2ccc(C(=O)O)cc2)[C@H](C)CN([C@@H](C)CO)C(=O)c2cc(NC(=O)Nc3ccc(C(F)(F)F)cc3)ccc2O1,–,·,–,–,·
CCOc1ccc2nc(C)cc(Nc3cccc([N+](=O)[O-])c3)c2c1,·,–,?,28µM,–
O=S(=O)(c1ccccc1Cl)N1CCCC1c1nc(-c2ccccc2Cl)no1 (stereo unspecified),–,16µM,–,–,–
COc1cccc(-c2cc(C(=O)Nc3c(C)nn(Cc4ccccc4Cl)c3C)no2)c1,?,6.5µM,–,–,–
COc1ccc(N2Cc3ccc(OC)c(OC)c3C2=O)cc1,–,?,–,–,–

# Assay outcomes from PubChem BioAssay.
